Reference: PubChem BioAssay AID493005 (National Center for Advancing Translational Sciences (NCATS), 2010)
Hit rate of the full screen: of about 340,000 compounds, fewer than 10 were called active. Calls come from the whole dose curve; as a rule, active = well fitted inhibition curve with a large enough effect in the main read-out, with a control signal flat (not every such curve was filed as active); inconclusive = small, poorly fitted or top-dose-only effect, or effect the other way, or a change in a side signal; inactive = no such curve, though single readings can be large or run the other way. Only a sample is shown.

These molecules were tested against Tumor susceptibility gene 101 protein (Homo sapiens) (UniProt Q99816) (assay: qHTS Assay for Iinhibitors of HIV-1 Budding by Blocking the Interaction of PTAP/TSG101). Settings: Fluorescence polarization, FITC-PTAP peptide / Tsg101 binding; series mostly up to 115 µM.
Sequence of Tumor susceptibility gene 101 protein (Homo sapiens) (Q99816 whole entry, looked up): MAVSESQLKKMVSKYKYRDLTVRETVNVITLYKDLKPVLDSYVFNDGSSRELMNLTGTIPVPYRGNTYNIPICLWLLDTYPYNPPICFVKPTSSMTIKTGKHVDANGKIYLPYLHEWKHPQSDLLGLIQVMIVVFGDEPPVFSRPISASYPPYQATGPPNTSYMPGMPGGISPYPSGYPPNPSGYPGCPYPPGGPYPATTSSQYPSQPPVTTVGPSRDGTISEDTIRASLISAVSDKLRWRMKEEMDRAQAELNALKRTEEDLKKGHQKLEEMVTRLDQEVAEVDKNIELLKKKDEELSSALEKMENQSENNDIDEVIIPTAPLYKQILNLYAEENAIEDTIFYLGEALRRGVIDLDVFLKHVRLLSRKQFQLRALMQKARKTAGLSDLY
Description: NIH Molecular Libraries Probe Production Network [MLPCN] NIH Chemical Genomics Center [NCGC] MLPCN Grant: 1 R03 MH087464-01A1 PI Name: Dr. Eric Freed, NCI NCGC Assay Overview: Stages of the HIV-1 replication cycle, specifically virus assembly and release, provide underexploited targets for the development of novel antiviral inhibitors. The late stages of HIV-1 replication are mediated by the Gag precursor protein, Pr55Gag. Expression of Pr55Gag is both necessary and sufficient for the production of virus-like particles from Gag-expressing cells. The Gag protein hijacks key host proteins involved in endocytic machinery of the host cell to promote endosomal processing and viral budding. The budding process requires a direct interaction between a […] (PTAP) motif in the p6 domain of Gag and the cellular endosomal sorting protein known as Tsg101. In this way, the Gag PTAP motif promotes the host cells to recruit viral particles to the plasma membrane where the new viral particles are released, effectively turning the host cells into viral factories. A fluorescence anisotropy assay has been developed to quantitatively measure the PTAP-Tsg101 interaction which can be used to screen for inhibitors of this interaction.
NCGC Assay Protocol Summary: Two uL of the Tsg101 binding domain in buffer (10 mM HEPES pH 7.5; 0.15 M NaCl, 0.01% Tween 20; 3 mM EDTA;0.1 mM TCEP) was dispensed into Greiner black MB 1536-well plates (final concentration 10 uM). Then, 23 nL of compounds or DMSO were delivered to each well using a pin tool. Finally, 2 uL of a FITC-labeled peptide containing the PTAP motif (1) in the same buffer was dispensed (50 nM final concentration) and the binding was allowed to proceed for 20 min. at r.t. Fluorescent polarization was determined using FITC excitation and polarized emission filters on a Perkin Elmer Viewlux. Keywords: Tsg101, PTAP, Gag, HIV, fluorescent polarization, MLSMR, MLPCN, NIH Roadmap, qHTS, NCGC

outcome, inactive:
Cc1cc(C)cc(-c2nnc(SCC(=O)NC3CC3)o2)c1, CCc1cccc(C)c1NC(=S)N(CCCN1CCN(C)CC1)Cc1cccs1, COc1cccc(NC(=O)Cn2c3ccc(F)cc3c3nc4n(c(=O)c32)CCS4)c1, O=S(=O)(NN=C1CCCCCCC1)c1ccc(Br)cc1, Cn1c2ccccc2n2c(=O)c(=O)n(CC(=O)c3ccc(F)cc3)nc12, CCOc1ccc(NC(=O)COc2ccc(C(=O)N3CCC(C(N)=O)CC3)cc2OC)cc1, CC(NS(=O)(=O)c1ccccc1)c1n[nH]c(=S)n1-c1ccccc1 (stereo not given), O=C(O)C1CCCCC1C(=O)N1CCN(S(=O)(=O)c2ccc(F)cc2)CC1 (stereo not given), COc1ccc(OCc2n[nH]c(=S)n2N)cc1, Cc1ccccc1-n1cc(CNC(=O)CC2C(=O)NCCN2C/C=C/c2ccccc2)cn1 (stereo not given), CN1CCCN(C(=O)C2CCCCC2)CC1, CCc1nc(SCC(=O)Nc2ccccc2OC)n[nH]1, CC(=O)N(CN1C(=O)C2CC=CCC2C1=O)c1cccc(Cl)c1 (stereo not given), O=C(O)CCN(Cc1ccccc1)S(=O)(=O)c1c(Cl)cccc1Cl, CSc1nc2nc(-c3cccc(C(F)(F)F)c3)ccn2n1, CC(=O)n1cc([C@@H]2C=C(C(=O)N3CCN(Cc4ccc5c(c4)OCO5)CC3)O[C@H](OCc3ccc(CO)cc3)C2)c2ccccc21, CC(=O)N1CCOc2ccc(S(=O)(=O)N3CCC(C(=O)Nc4ccccc4F)CC3)cc21, COc1ccc(Cl)cc1NS(=O)(=O)c1cccc(C(=O)NCC2CCCO2)c1 (stereo not given), CC1=C2C(=O)OC(c3ccoc3)C2(C)CCC1 (stereo not given), C/C(=N\N1CCN(Cc2ccc(C)cc2)CC1)c1ccco1, O=C1CCC(=O)N1CCOP1(=O)COc2ccccc2OC1, O=C1c2ccccc2NC(c2ccccc2O)N1NS(=O)(=O)c1ccccc1 (stereo not given), COc1cccc(C(=O)Nc2cc3c(cc2Br)OCCCO3)c1, COc1ccccc1C(=O)Nc1ccnn1C1CCN(C(=O)C(C)(C)C)CC1, O=C(CCSc1ccccc1)NCCSc1ccccn1, CCCCC(=O)NC(c1ccc(OC)c(OC)c1)c1ccc2cccnc2c1O (stereo not given), CN(C)CCNC(=O)c1ccc(Cl)c2cc3ccccc3nc12, CCCCN(C(=O)CSCC(=O)Nc1ccc(OC)cc1)c1c(N)n(CCC)c(=O)[nH]c1=O, C=CCN1C(=O)C(Cc2ccc(OCC)cc2)SC1=Nc1ccc(C(=O)O)cc1 (stereo not given), O=C(O)CN(Cc1ccco1)S(=O)(=O)c1ccc(F)cc1, CCN(CC)S(=O)(=O)c1cccc(NC(=O)c2ccc(S(=O)(=O)N3CCCC3)cc2)c1, CC(NCCO)C(=O)C12CC3CC(CC(C3)C1)C2 (stereo not given), COCCNC(=O)C(OC(=O)c1cccs1)c1ccc(F)cc1 (stereo not given), O=C1NC(Nc2nc3ccccc3s2)(C(F)(F)F)C(=O)N1C1CCCCC1 (stereo not given), COC(=O)c1cc(NC(=O)CC2C(=O)NCCN2C(=O)c2ccc(F)cc2)cc(C(=O)OC)c1 (stereo not given), Cc1occc(=O)c1OCc1c(Cl)cccc1Cl, CCCCc1ccc(NS(=O)(=O)c2cccc(C(=O)N3CCCN(C)CC3)c2)cc1, CCC(=O)N1c2ccc(S(=O)(=O)NCc3ccco3)cc2CC1C (stereo not given), Cc1nnc(SCCCCSc2nnc(C)c(=O)[nH]2)[nH]c1=O, CCOC(=O)c1cccc(NC(=O)CCc2nnc3ccc(N4CCOCC4)nn23)c1, CCCC[C@H]1COCCS(=O)(=O)N1Cc1cccc(Cl)c1, C/C=C/c1ccc(OCC(=O)NNC(=O)CN(C)S(=O)(=O)c2ccc(C)cc2)c(OC)c1, CC(C)(C)c1cc(NC(=O)NN2CCOCC2)nn1-c1c(Cl)cc(Cl)cc1Cl, COc1ccc(OC)c(C(O)c2nc3ccccc3n2C)c1 (stereo not given), NC(=O)C1(N2CCCC2)CCN(Cc2ccccc2)CC1, CCOC(=O)C1CN(S(=O)(=O)c2ccc(F)cc2)C1, CC(C)(C)n1cnnc1Sc1ccc([N+](=O)[O-])cn1, O=C(COC(=O)/C=C/c1cccc(Cl)c1)NCc1cccs1, Cc1onc(-c2c(F)cccc2Cl)c1C(=O)Nc1cccc(S(=O)(=O)N2CCCCC2)c1, CSc1sc(C(=O)NC(=O)NCc2cccnc2)c(C)c1-c1ccon1, Cc1nn(-c2ccccc2)c2c1C(c1cccc([N+](=O)[O-])c1)N(c1ccccc1)C(=O)N2 (stereo not given), CC1(C)C2CCC13CS(=O)(=O)NC3C2 (stereo not given), Cc1nc(Nc2ccccc2C)c2cnn(C)c2n1, O=C1N[C@@H](Cc2ccccc2)C(=O)N2[C@@H]3N(S(=O)(=O)c4ccc(F)cc4)c4ccccc4[C@]3(Br)C[C@@H]12, CCC1=C(OC(=O)N(CC)CC)N2C(=O)OC(=NCC3CC3)[C@]2(C)[C@H]2C1=CC[C@H]1C(=O)N(CC(=O)OC)C(=O)[C@H]12, CC(C)N1CCc2c(sc(NC(=O)Cc3ccccc3)c2C#N)C1, C#CCCCc1nc2ccccc2c(=O)n1N, CCCCN1CC(CO)Oc2cccc(F)c2S1(=O)=O (stereo not given), CCCc1nc(SCC(=O)Nc2ccccc2OC)c2c(=O)n(C)c(=O)n(C)c2n1, CC(=O)Nc1cccc(NC(=O)CSc2nccn2Cc2ccc(F)cc2)c1, N#Cc1cccc(OC(=O)c2ccc3c(=O)n4c(nc3c2)CCC4)c1, CSc1ccccc1NC(=O)CN(C)CC(=O)Nc1cccc(Br)c1, CN(C)/C(=N\OC(=O)c1ccccc1)c1nonc1N, CCOc1ccc(NC(=O)[C@H](C)NC(=O)C2CC(=O)N(c3ccc(OC)cc3)C2)cc1 (stereo not given in full), COc1cc(C2NC(=O)NC(c3ccccc3)=C2C(C)=O)c(Br)cc1OCC(N)=O (stereo not given), Cc1ccc(C(NC(=O)N2CCCC2)C(Cl)(Cl)Cl)cc1F (stereo not given), CCn1c(CC(=O)Nc2ccccc2C)nnc1SCC(=O)NC1=NCCS1, Cc1cccc(-n2c(Cc3cc(=O)[nH]c(=O)[nH]3)nnc2SC(C)C)c1, Cc1ccccc1C(=O)N1CCC(C(=O)Nc2ccc(S(=O)(=O)N(C)C(C)C)cc2)CC1, Cc1no[n+]([O-])c1COc1ccccc1/C=C1\NC(=S)NC1=O, Cc1coc2cc3oc(=O)c(CCC(=O)O)c(C)c3cc12, CC(C)Cc1nnc(N)s1, Cc1ccc2c(c1)N(CC(=O)NCCCN1CCCCC1)C(=O)c1cccnc1O2, CC1CC(C)CN(C(=O)CCNC(=O)Cn2cnc3ccccc3c2=O)C1 (stereo not given), O=C(Cc1ccc(S(=O)(=O)N2CCOCC2)s1)NCCOc1ccccc1F, O=C(COc1ccc2c(c1)CCC2)N1CCN(c2ccc(F)cc2)CC1, CN(C)c1ccc(Nc2c3c4c(cccc4n(C)c2=O)C(=O)c2ccccc2-3)cc1, CC(Cc1cccs1)NC(=O)c1cccc(Cl)c1 (stereo not given), O=C(Cc1ccc([N+](=O)[O-])cc1)NCCc1ccc2c(c1)OCO2, CCC(CC)C(=O)Nc1c2c(nn1-c1ccc(C)cc1)CS(=O)(=O)C2, CCCC1(C(=O)OCC)NC(c2ccc(N(C)C)cc2)C2C(=O)N(c3ccc4c(c3)OCCO4)C(=O)C21 (stereo not given), COc1cc2c(cc1CNC[C@H]1O[C@@H](n3cnc(C(N)=O)n3)[C@H](O)[C@@H]1O)OCO2, COc1ccc(/C=C/C2=CC(C)(C)NC(=S)N2)c(OC)c1, O=C(NC1CCN(C(=S)Nc2ccc(Cl)cc2)CC1)C1CCCCC1, N#CC1(NC(=O)COC(=O)CSc2ccc(F)cc2)CCCCC1, CC(=O)c1ccc(Cc2ncc(C(F)(F)F)cc2Cl)s1, COc1ccc(-c2cc(C(F)(F)F)n3nc(C(=O)N4CCOCC4)c(Cl)c3n2)cc1, Cc1ccsc1C1C(C#N)=C(N)OC2=C1C(=O)CC(C)C2 (stereo not given), O=[N+]([O-])c1cccc(S(=O)(=O)N2CCCCCC2)c1, CC(C)c1ccc(S(=O)(=O)N2CCC3(CC2)OCCO3)cc1, O=C(CN1C(=O)NC2(CCCC2)C1=O)NCC1CCCO1 (stereo not given), NC(=O)c1ccc(CN2CCC(Cc3ccccc3)CC2)cc1, O=C(N/C(=C\c1ccc(O)cc1)C(=O)N1CCCCC1)c1ccccc1, O=C(O)C1C2C=CC(O2)C1C(=O)NCCc1cccc(Cl)c1 (stereo not given), CC1=C(C(=O)N(C)C)C(c2ccccc2OC(F)F)NC(=O)N1 (stereo not given), Cn1c2ccc(F)cc2c2nnc(NN)nc21, CC(C)Oc1ccc(CCc2n[nH]c(=S)n2Cc2ccccc2)cc1, CCc1nnc(NC(=O)CSc2nc3ccccc3c(=O)n2CCCOC)s1, O=C(Nc1ccc(-n2cccn2)cc1)C1CCN(Cc2ccsc2)CC1, CCOC(=O)C1Nc2ccc(C(F)(F)F)cc2C2C=CCC12 (stereo not given)
